Rows were chosen to be rich in hits. Some 2.4% of all compounds tested hit in one or more screens of this group.
EP2 modulator: modulators of human EP2 prostaglandin E2 receptor | EP2-expressing cells, cAMP HTRF FRET, PGE2 co-stimulation | P43116 | induction, % at 25 µM | 260,000 tested, 0.83% active;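 active = compounds whose cAMP rise, as percent of the full-agonist control response, exceeds 60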;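 note: rat C6 glioma line stably carrying human EP2 under a CMV promoter; the protocol text gives 20 µM as final concentration; 100% = response of wells given 1 µM PGE2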
Target sequence (P43116 whole entry, looked up): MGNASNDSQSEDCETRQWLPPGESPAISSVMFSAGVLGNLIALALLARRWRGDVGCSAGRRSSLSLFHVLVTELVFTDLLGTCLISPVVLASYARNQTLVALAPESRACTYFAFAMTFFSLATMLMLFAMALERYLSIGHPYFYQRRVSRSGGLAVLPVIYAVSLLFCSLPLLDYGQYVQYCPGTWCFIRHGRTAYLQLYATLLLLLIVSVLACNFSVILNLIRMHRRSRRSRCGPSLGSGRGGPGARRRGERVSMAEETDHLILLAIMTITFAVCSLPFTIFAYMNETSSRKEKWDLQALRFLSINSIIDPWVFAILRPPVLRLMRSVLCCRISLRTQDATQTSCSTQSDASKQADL
EP2 antag: inhibitors of human EP2 prostaglandin E2 receptor | P43116 | C6 glioma cells expressing human EP2, cAMP TR-FRET; cells stimulated with saturating PGE2 | inhibition, % at 25 µM | 260,000 tested, 0.52% active | AID 1422;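 active = percent inhibition above 40 after rounding to a whole number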;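 note: rat C6 glioma host cells with rolipram phosphodiesterase inhibitor present; the protocol text gives 20 µM as final concentration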
p97 ATPase inh: human p97 ATPase inhibition; inhibition, % at 8 µM; recombinant p97 ATPase, Kinase-Glo ATP luminescence, 3 h; P55072; 220,000 tested, 0.42% active; in the data active = inhibition above about 15%;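 note: 0% = DMSO vehicle and 100% = wells lacking enzyme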
Arbovirus inh: antivirals against arbovirus infection; arbovirus infection cell-based antiviral screen; inhibition, % at 10 µM; 200,000 tested, 0.37% active; AID 1251; in the data active = inhibition above about 30%
Hck Nef HTS: human Hck-Nef kinase inhibition; P08631; Recombinant Hck-YEEI plus Nef, Z-Lyte FRET kinase assay; inhibition, % at 20 µM; 220,000 tested, 0.68% active; AID 463187;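 active = Hck-Nef kinase inhibition above about 50%, limit read from the data; inactive = inhibition below that limit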;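 note: 0% = DMSO with Hck plus Nef and 100% = Hck alone without Nef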
An asterisk follows results filed as active; . = not tested or not shown; ! = not active in a repeat.

SMILES	EP2 modulator	EP2 antag	p97 ATPase inh	Arbovirus inh	Hck Nef HTS
CCc1ccc(CCC(=O)Nc2ccccc2C(=O)O)o1	14	7	-8	38*	0
COc1cccc(CNC(=O)C2CCN(c3ncccn3)CC2)c1	-15	9	.	.	.
COc1ccc([N+](=O)[O-])cc1NC(=O)c1ccc(Br)s1	8	6	-2	-3	79*
COc1ccc(-c2c(C)nn3c(N4CCC(O)CC4)cc(C)nc23)cc1	-15	.	.	.	.
CC[C@H](CCC(C)[C@H]1CCC2C3CCC4C[C@@H](O)CC[C@]4(C)C3CC[C@@]21C)C(C)C (stereo partly specified)	16	7	.	.	.
CC1CC(C)CN(S(=O)(=O)c2ccc(Br)cc2)C1 (stereo unspecified)	32	9	.	.	.
NC(=O)CC[C@@H]1NC(=O)[C@H](CO)NC(=O)c2cc([N+](=O)[O-])cc(I)c2NCCC[C@@H](C(N)=O)NC(=O)[C@H](Cc2ccc(O)cc2)NC1=O	51	12	18*	5	-8
CCc1cc2c(C)cc(C)cc2nc1SCC(=O)NCc1ccc2c(c1)OCO2	72*	19	.	.	.
Cc1ccc(S(=O)(=O)c2c(N)n(CC3CCOC3)c3nc4ccccc4nc23)cc1 (stereo unspecified)	15	8	1	-15	37
CCc1cc(C(=O)OC)c(NC(=O)CC2NCCNC2=O)s1 (stereo unspecified)	9	4	4	3	10
Cc1ccccc1CCNC(=O)C1CCN(c2nc3ccccc3n2C)CC1	-25	7	.	.	.
Cc1cc(NC(=O)CSc2ncnc3sc4c(c23)CCC(C)C4)no1 (stereo unspecified)	-6	7	.	.	.
CCC(=O)N1N=C(c2ccccc2)CC1c1ccc([N+](=O)[O-])cc1 (stereo unspecified)	48	12	4	11	3
O=C(N/C=N/OCc1ccc(Cl)cc1Cl)NOCc1ncc(C(F)(F)F)cc1Cl	61*	5	-9	-41	3
Cc1ccc(Oc2ccc(CNC(=O)C3C=CCN3S(C)(=O)=O)cc2)cc1 (stereo unspecified)	-34	6	.	.	.
CCn1c(=O)c(C(=O)NNC(=O)COc2ccccc2)c(O)c2ccccc21	7	8	.	.	.
OC(c1cc(-c2ccc(C(F)(F)F)cc2)nc(C(F)(F)F)c1)C1CCCCN1 (stereo unspecified)	-30	54*	-8	.	-2
COc1ccc(NC(=O)CCl)cn1	31	11	25*	.	18
O=[N+]([O-])c1ccc(N(c2ccccc2)c2ccccc2)cc1	61*	7	1	1	0
C=C(C)CN(CC)C(=O)CSc1nc(O)cc(=O)n1C1CCCC1	0	3	-1	30*	13
CCOc1cc(CN2CCN(C(=O)c3c(OC)cccc3OC)CC2)ccc1OC	-9	11	.	.	.
CCCCSc1nc2c(cnn2-c2ccccc2)c(=O)n1N	-50	6	-2	13	28
c1ccc(CN2CCN(C3=Nc4cccc5cccc3c45)CC2)cc1	-35	.	-3	-25	7
COc1ccc2c(-c3ccccc3)cc(SC(C)C(N)=O)nc2c1 (stereo unspecified)	62*	12	-4	-9	13
CCc1cc(C(=O)OC)c(NC(=O)C2CC(=O)NN2Cc2ccccc2)s1 (stereo unspecified)	63*	7	-1	-5	1
SMILES	EP2 modulator	EP2 antag	p97 ATPase inh	Arbovirus inh	Hck Nef HTS
CCN(c1ccccc1)S(=O)(=O)c1cc(C(=O)Oc2ccc3c(C)cc(=O)oc3c2)ccc1C	3	10	-4	-1	56*
COc1ccc2nc(CN(Cc3ccncc3)C3CC(C)(C)NC(C)(C)C3)ccc2c1	-63	8	.	.	.
CN(C)c1ccc(C2Nc3ccc4ccccc4c3C3=C2CCCC3=O)cc1 (stereo unspecified)	-18	6	.	.	.
CCOc1ccc(NC(=S)N(CCO)Cc2cc3cc4c(cc3[nH]c2=O)OCO4)cc1	-80	15	.	.	.
CSc1nccc(-c2sc(SC)c(C#N)c2-c2ccccc2)n1	10	13	-8	.	-11
CCC(C)(C)NC(=O)C(c1ccco1)N(C(=O)Cn1nnc2ccccc21)c1ccc(F)cc1 (stereo unspecified)	28	7	.	.	.
Cc1ccc(S(=O)(=O)/N=C2/C=C(Sc3ncn[nH]3)C(=O)c3ccccc32)c(C)c1	-61	54*	8	-32	-2
CCc1nnc(NC(=O)c2ccc(OC(C)=O)cc2)s1	-13	3	.	.	.
NC(=O)NCc1ccccc1	7	12	5	5	4
Cc1cc(C)nc(SCc2ccc(C(=O)N/N=C/c3cccc(O)c3O)cc2)n1	-22	7	15*	-22	4
COC(=O)/C=C/c1sc2nc(C)cc(C)c2c1N=CN(C)C	19	10	4	45*	20
O=C1C(=O)c2ccccc2C(O)=C1C(CCc1ccccc1)C1=C(O)c2ccccc2C(=O)C1=O	27	42*	.	.	.
CCC1(C)CC2(CCCN(CCC(=O)c3ccccc3)C2)CCO1 (stereo unspecified)	-94	81*!	3	2	-12
COc1ccc(-c2nc3cnccn3c2NCCc2ccccc2)cc1CO	-62	11	.	.	.
O=C(N/N=C/c1cccc([N+](=O)[O-])c1)c1cc(-c2ccc3c4c(cccc24)CC3)n[nH]1	-8	24	6	-2	10
Cc1cc2cc(C)c(SCC(=O)NCc3ccc4c(c3)OCO4)nc2cc1C	85*	22	.	.	.
O=C(Nc1ccc(C(=O)O)cc1)/C(=C/c1cccc(Br)c1)NC(=O)c1ccco1	63*	5	2	16	15
COc1ccc(-c2cc(-c3ccc(O)cc3)nc(N)c2C#N)cc1OC	-11	40*!	9	-13	16
CCOc1c(Cl)cc(C(=O)Nc2ccccc2C(=O)O)cc1Cl	-1	3	6	43*	1
CCOc1ccc(OCC)c(NC(=O)CN2CCN(C(C)=O)CC2)c1	-5	8	.	.	.
Cc1nc2c(C(=O)NCc3ccccc3Cl)c[nH]n2c(=O)c1Cl	-39	14	15*	22	-1
Cn1c(=O)c2[nH]c([C@@H]3CC(=O)C[C@H](c4nc5c([nH]4)c(=O)n(C)c(=O)n5C)N3)nc2n(C)c1=O	18	46*	.	.	.
O=C=Nc1ccc(Cc2ccc(N=C=O)cc2)cc1 (tested in a mixture with another compound)	10	45*	.	.	.
Cc1ccc(-n2c(N)c(S(=O)(=O)c3ccccc3)c3nc4ccccc4nc32)cc1	-2	9	-2	2	-6
CCOc1ccc(CN2CCN(C(=O)c3cc(OC)c(OC)c(OC)c3)CC2)cc1	-16	14	.	.	.
SMILES	EP2 modulator	EP2 antag	p97 ATPase inh	Arbovirus inh	Hck Nef HTS
O=C1CCCC(O)=C1C(C#Cc1ccccc1)C1=C(O)CCCC1=O	-39	43*	3	-5	10
CN(C)C(=O)CSc1nc(C23CC4CC(CC(C4)C2)C3)nc2ccccc12	35	11	.	.	.
COc1ccc([C@@H]2C[C@H](C(=O)NCc3ccc4c(c3)OCO4)N(C)S(=O)(=O)N2)cc1	-19	.	.	.	.
O=c1/c(=C/c2ccc(O)cc2)sc2n1CCCN=2	-19	14	7	47*	1
COc1cc2nc(N(C)CCCNC(=O)C3CCCO3)nc(N)c2cc1OC (stereo unspecified)	-10	15	-1	1	.
Nc1[nH]n2c(=O)c3c(nc2c1N=Nc1ccc(Cl)cc1)CCCC3	64*	11	0	-23	2
CCSc1nc(-c2cccs2)nc2ccccc12	64*	5	-3	4	11
CC(C)C1Cc2c(C#N)c(N)sc(=S)c2CO1 (stereo unspecified)	-23	59*	-1	8	4

Screening data (PubChem BioAssay)
